Assay results: PubChem BioAssay AID1159580 (chemical genetic matrix, 2015)
The whole screen tested about 5,500 compounds, of which about 2,000 (36%) were called active. Inconclusive results (about 18%) are left out. No stated cut-off is given here; in the data, active means normalized growth mostly below about 0.91 (no sharp cut-off); inconclusive means no clear call, values can overlap the other calls; inactive means mostly above about 0.92. Some of the results follow.

Experiment: chemical genetic growth profiling, strain panel (AID 1159580);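 further: tested at 20 µM; growth read once vehicle control cultures reached saturation at 30 °C; 1 = growth at the plate median or of vehicle wells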
Conditions: S. cerevisiae deletion strains, growth OD

Measured: normalized growth

COc1ccc2c(c1)c(CC(=O)O)c(C)n2C(=O)c1ccccc1
inactive: locus YAL040C, strain CLN3, stronger effect = lower value 1.03 | locus YDR150W, strain NUM1, stronger effect = lower value 0.99 | locus YDR363W, strain ESC2, stronger effect = lower value 1.04 | locus YER002W, strain NOP16, stronger effect = lower value 1 | locus YGR078C, strain PAC10, stronger effect = lower value 1.03 | locus YGR229C, strain SMI1, stronger effect = lower value 1.02 | locus YNL153C, strain GIM3, stronger effect = lower value 0.986 | locus YNL175C, strain NOP13, stronger effect = lower value 1.02 | locus YNL197C, strain WHI3, stronger effect = lower value 1.01 | locus YNL224C, strain SQS1, stronger effect = lower value 1.02 | locus YOR083W, strain WHI5 (second series), stronger effect = lower value 1.03 | locus YPL055C, strain LGE1, stronger effect = lower value 1 | locus YPL241C, strain CIN2, stronger effect = lower value 0.998
